Measurements published in PubChem BioAssay (NCATS).
Inconclusive results are not listed. A call without a number means that no potency is given here. Calls of active or inactive are those of the source. Calls follow the shape of the dose curve; as a rule, active = well fitted cell-killing curve with a large enough effect; inconclusive = small, poorly fitted or top-dose-only effect, or effect the other way; inactive = flat fitted curve, though single readings scatter. *1 amine or outer side, *2 acyl side, *3 side chain or, on linkers, in order; H or OH if unused. Where a SMILES comes first, the peptide text is derived from it. [ ]: non-standard residue; d: D form. The star is where a group is joined. ξ: configuration not given here. X9 = CCC(C)(N*)C(=O)C1CC[C@@H](C(=O)N[C@@H](Cc2ccccc2)C(=O)NCC(=O)O)N1; X8 = O=C([C@@H]1CC(O)CN1[*:1])[*:2]; aIle = CC[C@@H](C)[C@H](N)C(=O)O; Thr(3ξ) = CC(O)[C@H](N)C(=O)O; ξIva = CCC(C)(N)C(=O)O; Aib = CC(C)(N)C(=O)O

system: OV90; test: Primary qHTS to identify gynecologic anti-cancer compounds using libraries of approved drugs and bioactive compounds (AID 1345084); conditions: Gynecologic cancer cell panel viability, ATPlite luminescence, 48 h; series mostly up to 57.5 µM; also: nearly all actives have a fitted effect of over 55% in size
Method in brief: (§1)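 Cytotoxicity screen measuring ATP content by luciferase luminescence. Each compound is applied at five concentrations for 48 h at 37 C with 5% CO2.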

SMILES | Potency | activity change, negative = cytotoxicity
O=C(C[C@@H]1C(C(=O)O)=CO[C@@H](O[C@@H]2O[C@H](CO)[C@@H](O)[C@H](O)[C@H]2O)/C1=C\CO)OCCc1ccc(O)cc1 | inactive | 
CC(C)(CC(=O)N1CCCC1)NCC(=O)N1C[C@@H](F)C[C@H]1C#N | inactive | 
CC1(C)CC[C@]2(C(=O)O)[C@H](O)C[C@]3(C)C(=CCC4[C@@]5(C)CC[C@H](O[C@@H]6OC[C@@H](O)[C@H](O)[C@H]6O)[C@@](C)(C(=O)O)C5CC[C@]43C)[C@@H]2C1 (stereo partly specified) | inactive | 
CN1CCc2cc(Cl)c(O)cc2[C@@H](c2cccc3c2OCC3)C1 | inactive | 
CCc1nnc(NS(=O)(=O)c2ccc(NC(=S)NC(=O)/C=C/c3ccc(F)cc3)cc2)s1 | inactive | 
COc1c2cc(c(O)c1OC)CCCCC(O)CCc1ccc(O)c-2c1 (stereo unspecified) | inactive | 
C/C(=C\C1CCC(C)C2CCC3(C)OC123)C(=O)O (stereo unspecified) | inactive | 
CCCC/C=C\CCCCCc1cc(=O)c2ccccc2n1C | inactive | 
CC1OC(O[C@@H]2[C@@H](O)[C@H](OC(=O)[C@]34CCC(C)(C)C[C@H]3C3=CCC5[C@@]6(C)CC[C@H](O[C@@H]7O[C@H](C(=O)O)[C@@H](O)[C@H](O[C@@H]8OC[C@@H](O)[C@H](O)[C@H]8O)[C@H]7O[C@@H]7O[C@H](CO)[C@H](O)[C@H](O)[C@H]7O)[C@@](C)(C=O)C6CC[C@@]5(C)[C@]3(C)C[C@H]4O)O[C@H](C)[C@@H]2OC2OC(C)C(OC3OCC(O)C(O)C3O)C(O)C2O)C(O)C(O)C1O (stereo partly specified) |  | 6.42% [at 6.55 µM] (inactive)
COc1ccnc(CCc2nc3ncccc3[nH]2)c1 | inactive | 
CCC(C)C(=O)O[C@H]1C[C@](C)(O)[C@]23OC(C)(C)[C@H](C[C@H](OC(=O)c4ccccc4)[C@]2(COC(C)=O)[C@H]1OC(=O)C(C)CC)[C@H]3OC(C)=O (stereo partly specified) | inactive | 
C[C@@H]1O[C@@H](O[C@H]2[C@@H]3C=CO[C@@H](O[C@@H]4O[C@H](CO)[C@@H](O)[C@H](O)[C@H]4O)[C@@H]3[C@@]3(CO)O[C@@H]23)[C@H](OC(=O)/C=C/c2ccc(O)cc2)[C@H](O)[C@H]1O | inactive | 
CC(=O)c1ccc(O[C@@H]2O[C@H](CO[C@@H]3OC[C@@H](O)[C@H](O)[C@H]3O)[C@@H](O)[C@H](O)[C@H]2O)cc1 | inactive | 

system: PA-1; test: as above; conditions: Gynecologic cancer cell panel viability, ATPlite luminescence, 48 h; series mostly up to 57.5 µM
Method in brief: as §1

SMILES | Potency | activity change, negative = cytotoxicity
CCC1(O)CC2c3cc(OC)c(OC)cc3CCN2CC1CC(C)C (stereo unspecified) | inactive | 
CC1=CC(=O)CC(C)(C)C1CO[C@@H]1O[C@H](CO)[C@@H](O)[C@H](O)[C@H]1O (stereo partly specified) | inactive | 
C=C1CCC2(OC1)OC1CC3C4CC=C5CC(O)CC(O[C@@H]6OC[C@H](OC(=O)C(O)C(C)CC)[C@H](O)[C@H]6O[C@@H]6O[C@@H](C)[C@H](O)[C@@H](O)[C@H]6O)C5(C)C4CCC3(C)C1C2C (stereo partly specified) |  | -0.0668% [at 11.6 µM] (inactive)
CC(O)C/C=C/C=C/C(=O)OC1C=C2COC(=O)C2(O)C2(C)CCCC(C)(C)C12 (stereo unspecified) | inactive | 
N[C@@H](CC(=O)Nc1ccc(Oc2cc(F)c(F)cc2Br)cc1)C(=O)O | inactive | 
COc1ccc(CC(=O)NCc2ccccc2-c2ccccc2C(=O)NCCc2cccnc2)cc1 | inactive | 
CC1OC(OC2C(OC(=O)[C@]34CCC(C)(C)C[C@H]3C3=CCC5[C@@]6(C)CC[C@H](OC7OC(C(=O)O)C(O)C(O)C7O)C(C)(C)C6CC[C@@]5(C)[C@]3(C)CC4O)OC(CO)C2O)C(O)C(O)C1OC1OCC(O)C(O)C1O (stereo partly specified) |  | 30.3% [at 11.6 µM] (inactive)
C=C1CC/C=C(/CO)C(=O)C[C@@H]2[C@@H]1C[C@@]2(C)COC(C)=O | inactive | 
O=C(OC[C@H]1O[C@H](O[C@]2(CO)O[C@H](CO)[C@@H](O)[C@@H]2O)[C@H](O)[C@@H](O)[C@@H]1O)c1ccc(O)cc1 | inactive | 
C=CCC/C=C/C#CCCCCCCCC[C@H]1C(=O)O[C@H](C)[C@@H]1O | inactive | 
COc1cc2c(cc1O)CC(O)(CO)C(CO)C2c1ccc(OC2OC(CO)C(O)C(O)C2O)c(OC)c1 (stereo unspecified) | inactive | 
C=C1[C@H]2CCC3[C@]4(C)CCC[C@@](C)(C(=O)O)C4CC[C@]3(C2)[C@H]1OC(C)=O (stereo partly specified) | inactive | 
CC[C@@H](C)[C@H](NC(=O)C(C)(C)NC(=O)[C@H](CCC(N)=O)NC(=O)C(C)(CC)NC(=O)[C@H](Cc1c[nH]c2ccccc12)NC(C)=O)C(=O)N[C@H](C(=O)NC(C)(C)C(=O)N[C@@H](CC(C)C)C(=O)NC(C)(C)C(=O)N1CCC[C@H]1C(=O)N[C@@H](CCC(N)=O)C(=O)NC(C)(C)C(=O)N1CC(O)C[C@H]1C(=O)NC(C)(CC)C(=O)C1CC[C@@H](C(=O)N[C@@H](Cc2ccccc2)C(=O)NCC(=O)O)N1)C(C)O (stereo partly specified) (Ac-W[ξIva]Q[Aib][aIle][Thr(3ξ)][Aib]L[Aib]PQ[Aib][X8]-X9) |  | -32% [at 6.55 µM] (inactive)
OC[C@H]1O[C@@H](OCCc2ccccc2)[C@H](O[C@@H]2OC[C@@H](O)[C@H](O)[C@H]2O)[C@@H](O)[C@@H]1O | inactive | 
CC1=CC23[C@H](C=C(C(=O)O)[C@@H]2COC(=O)[C@]3(O)CO)[C@@H]1C (stereo partly specified) | inactive | 
CC(C)(C)NS(=O)(=O)c1ccc(-c2ccc3[nH]nc(N)c3c2)cc1 | inactive | 
C[C@@H]1C[C@@H](O)[C@@]23CO[C@]2(CO)CCC[C@@H]3[C@@]12C[C@@H](c1ccoc1)OC2=O | inactive | 
COc1cccc(CN(C(=O)CC(C)(C)C)C2CC(C(=O)N3CCNCC3)N(Cc3ccc4c(c3)OCO4)C2)c1 (stereo unspecified) | inactive | 
C=C1CC23CC1CCC2C12OC(=O)C(C)(C(O)CC1O)C2C3C(=O)O (stereo unspecified) | inactive | 

SMILES | Potency | activity change, negative = cytotoxicity
COc1ccc(C2C(C(=O)O)C(C(=O)O)C2c2ccc(OC)cc2O[C@@H]2O[C@H](CO)[C@@H](O)[C@H](O)[C@H]2O)c(O[C@@H]2O[C@H](CO)[C@@H](O)[C@H](O)[C@H]2O)c1 (stereo partly specified) | inactive | 
CC1OC(OC2C(OC3C(O[C@H]4CC[C@@]5(C)C(CC[C@]6(C)C5C(=O)CC5=C7CC(C)(C)CC(O)[C@]7(C)CC[C@]56C)C4(C)C)OC(C(=O)O)C(O)C3O)OCC(O)C2O)C(O)C(O)C1O (stereo partly specified) |  | 14.2% [at 11.6 µM] (inactive)
CN1CCN(c2nc(-c3ccc(C(=O)NC4(C(=O)NCC#N)CCCCC4)cc3)cs2)CC1 | inactive | 
C[C@H]1/C=C/C=C/C=C/C=C/C=C/[C@@H](O)[C@H](C(=O)O)[C@H](O)C[C@H](O)CCC[C@H](O)C[C@H](O)C[C@H](O)[C@@H](C)C(=O)O[C@@H]1C | inactive | 
COc1cc(Nc2nc3c(s2)CCCC3c2ccccc2)ccc1-n1cnc(C)c1 (stereo unspecified) |  | 7.13% [at 11.6 µM] (inactive)
CCCO[C@@H]1O[C@H](CO)[C@@H](O)[C@H](O)[C@H]1O[C@@H]1OC[C@@H](O)[C@H](O)[C@H]1O | inactive | 
O=C(C[C@@H]1C(C(=O)O)=CO[C@@H](O[C@@H]2O[C@H](CO)[C@@H](O)[C@H](O)[C@H]2O)/C1=C\CO)OCCc1ccc(O)cc1 | inactive | 
CC(C)(CC(=O)N1CCCC1)NCC(=O)N1C[C@@H](F)C[C@H]1C#N | inactive | 
CC1(C)CC[C@]2(C(=O)O)[C@H](O)C[C@]3(C)C(=CCC4[C@@]5(C)CC[C@H](O[C@@H]6OC[C@@H](O)[C@H](O)[C@H]6O)[C@@](C)(C(=O)O)C5CC[C@]43C)[C@@H]2C1 (stereo partly specified) | inactive | 
CN1CCc2cc(Cl)c(O)cc2[C@@H](c2cccc3c2OCC3)C1 | inactive | 
CCc1nnc(NS(=O)(=O)c2ccc(NC(=S)NC(=O)/C=C/c3ccc(F)cc3)cc2)s1 | inactive | 
COc1c2cc(c(O)c1OC)CCCCC(O)CCc1ccc(O)c-2c1 (stereo unspecified) | inactive | 
C/C(=C\C1CCC(C)C2CCC3(C)OC123)C(=O)O (stereo unspecified) | inactive | 
CCCC/C=C\CCCCCc1cc(=O)c2ccccc2n1C | inactive | 
CC1OC(O[C@@H]2[C@@H](O)[C@H](OC(=O)[C@]34CCC(C)(C)C[C@H]3C3=CCC5[C@@]6(C)CC[C@H](O[C@@H]7O[C@H](C(=O)O)[C@@H](O)[C@H](O[C@@H]8OC[C@@H](O)[C@H](O)[C@H]8O)[C@H]7O[C@@H]7O[C@H](CO)[C@H](O)[C@H](O)[C@H]7O)[C@@](C)(C=O)C6CC[C@@]5(C)[C@]3(C)C[C@H]4O)O[C@H](C)[C@@H]2OC2OC(C)C(OC3OCC(O)C(O)C3O)C(O)C2O)C(O)C(O)C1O (stereo partly specified) |  | -6.4% [at 6.55 µM] (inactive)
COc1ccnc(CCc2nc3ncccc3[nH]2)c1 | inactive | 
CCC(C)C(=O)O[C@H]1C[C@](C)(O)[C@]23OC(C)(C)[C@H](C[C@H](OC(=O)c4ccccc4)[C@]2(COC(C)=O)[C@H]1OC(=O)C(C)CC)[C@H]3OC(C)=O (stereo partly specified) | inactive | 
C[C@@H]1O[C@@H](O[C@H]2[C@@H]3C=CO[C@@H](O[C@@H]4O[C@H](CO)[C@@H](O)[C@H](O)[C@H]4O)[C@@H]3[C@@]3(CO)O[C@@H]23)[C@H](OC(=O)/C=C/c2ccc(O)cc2)[C@H](O)[C@H]1O | inactive | 
CC(=O)c1ccc(O[C@@H]2O[C@H](CO[C@@H]3OC[C@@H](O)[C@H](O)[C@H]3O)[C@@H](O)[C@H](O)[C@H]2O)cc1 | inactive | 
